Source: PubChem BioAssay (ICCB-Longwood Screening Facility, Harvard Medical School)
Mtb MenB inh = inhibitors of Mycobacterium tuberculosis MenB enzyme; inhibition, % (test concentration not listed); MenB enzyme assay, absorbance read-out; P9WNP5; hit rate 0.43% among 100,000; in the data active = inhibition above about 21%, passing the limit was not always enough
Target sequence (P9WNP5 whole entry, looked up): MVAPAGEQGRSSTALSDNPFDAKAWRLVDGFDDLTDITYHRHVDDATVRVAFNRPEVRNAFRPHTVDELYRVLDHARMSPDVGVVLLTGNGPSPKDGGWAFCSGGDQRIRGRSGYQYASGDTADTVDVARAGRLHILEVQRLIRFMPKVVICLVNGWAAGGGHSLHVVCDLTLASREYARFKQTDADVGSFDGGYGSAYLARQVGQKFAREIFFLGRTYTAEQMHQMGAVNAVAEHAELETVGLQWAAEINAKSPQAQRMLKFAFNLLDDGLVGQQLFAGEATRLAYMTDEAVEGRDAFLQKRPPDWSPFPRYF
MbtI inh = inhibitors of Mycobacterium tuberculosis siderophore enzyme MbtI. P9WFX0. purified MbtI enzyme, fluorescence intensity read-out. inhibition, % (test concentration not listed). hit rate 0.89% among 100,000. AID 493033; in the data active = inhibition mostly above about 56%, no sharp cut-off; inactive = mostly below about 77%
Polio RdRp inh = inhibitors of poliovirus RNA polymerase binding and polymerization; P03300; poliovirus polymerase elongation, fluorescence polarization; active compounds read low; % elongation, % (compound at 16.7 µg/mL); hit rate 0.66% among 150,000; AID 588519; in the data active = % elongation below about 90%
Target sequence (P03300 1749-2209 limits assumed): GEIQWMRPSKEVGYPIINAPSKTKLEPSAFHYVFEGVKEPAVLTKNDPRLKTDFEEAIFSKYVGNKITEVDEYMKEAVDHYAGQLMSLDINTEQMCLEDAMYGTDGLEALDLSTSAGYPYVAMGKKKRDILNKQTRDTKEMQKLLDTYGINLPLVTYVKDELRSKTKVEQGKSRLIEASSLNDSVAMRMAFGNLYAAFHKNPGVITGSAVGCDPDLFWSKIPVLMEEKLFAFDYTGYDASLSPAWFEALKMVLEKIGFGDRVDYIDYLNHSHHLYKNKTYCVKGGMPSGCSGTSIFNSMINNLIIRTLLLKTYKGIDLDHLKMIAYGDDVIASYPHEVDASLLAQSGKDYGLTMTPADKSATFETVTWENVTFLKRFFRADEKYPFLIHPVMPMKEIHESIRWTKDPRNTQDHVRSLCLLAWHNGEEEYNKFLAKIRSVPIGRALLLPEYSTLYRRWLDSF
AID504770 = E. coli YBA685 growth inhibition, screen for V. cholerae RctB inhibitors. E. coli YBA685 rctB-dependent plasmid, OD600 growth, 3 h; active compounds read low. hit rate 0.27% among 130,000. AID 504770. z-score (test concentration not listed); in the data active = z-score below about -2, passing the limit was not always enough
Of the large screens only hits and unclear results are named; the others gave an inactive call. Most compounds without a hit are left out; they make up all but 1.4% or so of the library.

CNC(=O)Nc1ccccc1NC1=C(C(=O)OC)CSC1	AID504770 -2.2
N#C/C(=C\C=C\c1ccco1)C(N)=S	Polio RdRp inh 84
CC(C)(C)CC(C)(C)NC(=O)Nc1cccc(Cl)c1	none
CC(=O)c1cccc(NS(=O)(=O)c2ccc3c(c2)NC(=O)CC(=O)N3)c1	none (no result: Mtb MenB inh, MbtI inh, AID504770)
O=C(Nc1ccccc1)N(Cc1nnc2n1CCCCC2)c1ccc(I)cc1	Polio RdRp inh 90 (no result: MbtI inh)
Cc1[nH]n(-c2ccccc2)c(=O)c1Sc1ccc(Cl)cc1	none
CCn1cc(C(=O)O)c(=O)c2cc(F)c(N3CCN(C(=S)Nc4ccc5c(c4)OCO5)CC3)cc21	AID504770 -3.05
O=C(CN1CCN(c2ncnc3scc(-c4ccc(Cl)cc4)c23)CC1)NC1CC1	AID504770 -4.9
CCOC(=O)N=c1oc2cc(Cl)c(Cl)cc2o1	MbtI inh 96.3
COc1cc(Cl)c(C)cc1NC(=S)N(Cc1ccc(C)cc1)Cc1ccco1	none (no result: Mtb MenB inh, Polio RdRp inh, AID504770)
O=C(COC(=O)c1ccncc1)NCc1ccccc1	AID504770 -3.5 (no result: Mtb MenB inh)
CCOCCCNC1CC(C)CC(C)(C)C1 (stereo not drawn)	AID504770 -2.2
O=C1C=C2N(c3ccccc3)CCOC2(O)c2ccccc21 (stereo not drawn)	Polio RdRp inh 37.0 (no result: MbtI inh)
Cc1c(C)[n+]([O-])c2ccc3c(non3O)c12	AID504770 -2.2
CCN(CC)CCNC(=O)c1ccc2c(=O)n3nc(Nc4ccccc4OC)sc3nc2c1	Polio RdRp inh 65.0 (no result: Mtb MenB inh, MbtI inh, AID504770)
Cc1ccccc1N1C(=O)c2ccccc2S1(=O)=O	none
CCN(CC)C(=O)Oc1cc(COC)nc(-c2ccccc2)n1	AID504770 -3 (no result: Mtb MenB inh, MbtI inh, Polio RdRp inh)
O=C1CSc2ccc(C(=O)OCC(=O)N3CCCc4ccccc43)cc2N1	MbtI inh 60
COCCNC(=O)c1cc2c(=O)n3cccc(C)c3nc2n(C)c1=N	none (no result: Polio RdRp inh)
CCOC(=O)Cn1cc(/C=C2\C(=O)NC(=O)N(c3ccc(F)cc3)C2=O)c2ccccc21	none
CCn1cc(C(=O)O)c(=O)c2cc(F)c(N3CCN(C(=S)NC(=O)c4c(-c5ccccc5)noc4C)CC3)cc21	none
CCOC(=O)c1c(NC(=O)C(C)Oc2ccc(Cl)c(C)c2)sc2c1CCCC2 (stereo not drawn)	none (no result: Mtb MenB inh, MbtI inh, AID504770)
CC1=C/C(=N\Nc2nncc3ccccc23)CC1	none
CS(=O)(=O)c1nc(-c2ccc(Cl)cc2)n[nH]1	none (no result: MbtI inh)
COc1ccc(CCN2C(=O)C=CC2=O)cc1	MbtI inh 93 (no result: Mtb MenB inh)
O=c1c2cc3c(cc2n(Cc2ccc(Cl)cc2)c(=O)n1Cc1nc(-c2ccccc2)no1)OCO3	none (no result: Mtb MenB inh, MbtI inh, AID504770)
CCOC(=O)c1c(NC(=O)COc2cccc(C(F)(F)F)c2)sc2c1CCCCC2	Polio RdRp inh 90 (no result: Mtb MenB inh, MbtI inh, AID504770)
CCn1c(COc2cccc(C)c2)nnc1SCC(=O)NC(C)(C)C	Mtb MenB inh 41.0
CN(C)S(=O)(=O)c1cccc(C(=O)N=C=S)c1	MbtI inh 96, Polio RdRp inh 70
Nc1nnnn1/N=C1/C(=O)Nc2ccc(Br)cc21	Polio RdRp inh 72.0 (no result: MbtI inh)
CCOC(=O)c1c(N)sc(N)c1C(=O)OCC	MbtI inh 97
CC1=C(/C=C/C(C)=C/C=C/C(C)=C/C(=O)Nc2ccc(O)cc2)C(C)(C)CCC1	none (no result: AID504770)
Cc1n[nH]c(=O)nc1NCC1CCCO1 (stereo not drawn)	none (no result: Mtb MenB inh, MbtI inh, Polio RdRp inh)
COc1ccc(-c2sc(C(=O)O)cc2C)cc1	none
CN(C)CCC(=O)c1ccccc1	none (no result: Mtb MenB inh)
O=C1CC(=O)c2ccc3c4c(ccc1c24)C(=O)CC3=O	MbtI inh 93
O=C(O)C12CC3CC(C1)CC(c1ccccc1)(C3)C2	none (no result: Mtb MenB inh)
COc1ccc(C)cc1NC(=O)CSc1ccc(-c2ccccn2)nn1	Polio RdRp inh 81 (no result: Mtb MenB inh, MbtI inh, AID504770)
Cc1ccc2nc3c(cc(C(=O)NCCN4CCOCC4)c(=N)n3C(C)C)c(=O)n2c1	none
CCC(=O)N1CCc2ccccc21	none
CCCCC(CC)C(=O)Nc1nnc(C(C)C)s1 (stereo not drawn)	MbtI inh 70
N#Cc1cnc(SCCc2ccccc2)nc1N	Mtb MenB inh 33
NC(=S)NCC1CCCO1 (stereo not drawn)	MbtI inh 89.2
Brc1ccccc1C=Nc1cccc2cnccc12	Polio RdRp inh 81 (no result: Mtb MenB inh)
CCc1ccc(N2C(=O)CC(Sc3ccccn3)C2=O)cc1 (stereo not drawn)	MbtI inh 69
CCOC(=O)c1cccc(NC(=O)c2oc3c(c2C)-c2nn(CC)cc2CC3)c1	Polio RdRp inh 64.0 (no result: Mtb MenB inh, MbtI inh, AID504770)
COc1ccc(NC(=O)c2c(NCc3ccc(N(C)C)cc3)sc3c2CCC3)cc1	Polio RdRp inh 86 (no result: Mtb MenB inh, MbtI inh, AID504770)
O=C(NCCC1=CCCCC1)c1ccc2c(c1)N(Cc1ccccc1)C(=O)c1ccccc1S2=O (stereo not drawn)	none (no result: Mtb MenB inh, MbtI inh, AID504770)
COC(=O)c1c(-c2ccccc2)csc1NC(=O)CCN1CCC(C)CC1	none (no result: Mtb MenB inh, MbtI inh, Polio RdRp inh)
COc1cccc(-n2c(-c3ccccc3F)nc3c(cnn3-c3ccc(C)cc3)c2=O)c1	none (no result: Mtb MenB inh, MbtI inh, AID504770)
Cc1nonc1-c1cn2cc(Br)cc(Br)c2n1	none
COc1nc(OC)nc(-n2cnc(NC(=O)Nc3cccc(Cl)c3)n2)n1	none (no result: MbtI inh)
O=C(Cc1ccccc1)Nc1sc2c(c1C(=O)Nc1ccc(Cl)cc1)CCCC2	Polio RdRp inh 71 (no result: Mtb MenB inh, MbtI inh, AID504770)
O=C(NC(=S)NCc1ccccc1)C1CCCC1	MbtI inh 76
CCn1cc(C(=O)NN)c(=O)c2cc(F)c(N3CCCC3)cc21	none
O=C(CN1C(=O)S/C(=C\c2ccc(Cl)cc2)C1=O)Nc1cccnc1	none
Cc1cc(C)n(N)c(=O)c1C#N	none
C=Cc1ccc2c(c1)N(C)C(=C)S2	MbtI inh 61.7 (no result: Mtb MenB inh)
CCn1cc(C(=O)NCC(C)C)c(=O)c2cc(F)c(N3CCN(C(=O)c4ccco4)CC3)cc21	none
O=c1c(=S)[nH]ccn1-c1ccccc1	MbtI inh 93
COc1ccc2c(c1)Cc1sc(NC(=O)c3ccccc3)nc1-2	none (no result: Mtb MenB inh, MbtI inh, Polio RdRp inh)
COc1ccc(CCC(=O)NCc2ccc3c(c2)CCN3C(=O)c2cccc(C)c2)cc1	none (no result: Mtb MenB inh, MbtI inh, AID504770)
O=C(Nc1ccccc1C(=O)O)c1cccs1	MbtI inh 89
CC1CCC[S+](c2cc(O)ccc2O)C1 (stereo not drawn)	MbtI inh 101
COc1cc(C(=O)OC(C)C(=O)N2CCCc3ccccc32)ccc1OCc1c(C)noc1C (stereo not drawn)	none
CCn1cc(C(=O)O)c(=O)c2cc3c(cc21)OCO3	AID504770 -3.8
Cc1ccc(S(=O)(=O)N2CCOCC2)c(C)c1	none
O=c1c2ccccc2n2c(-c3ccc(F)c(F)c3)nnc2n1CCc1ccccc1	none (no result: Mtb MenB inh, MbtI inh, AID504770)
O=C(CN1C(=O)CSC1=O)Nc1nccs1	none
Cc1nn(-c2ccccc2)c2c1P(=S)(N1CCOCC1)OC(c1ccccc1)=N2 (stereo not drawn)	Polio RdRp inh 88
CCS(=O)c1ccccc1C(=O)NCc1ccc(F)cc1 (stereo not drawn)	MbtI inh 86
Nc1cc(=O)[nH]c2n[nH]c(=S)n12	Mtb MenB inh 33, MbtI inh 100
CCCCN1C(=O)CN(C2CCCCCC2)C(=O)C1c1ccc(OC(C)C)c(OC)c1 (stereo not drawn)	none (no result: Mtb MenB inh, MbtI inh, AID504770)
CCS(=O)(=O)N1CCN(S(=O)(=O)c2ccc(C)cc2)CC1	none
NC(=S)NCCc1ccccc1	MbtI inh 83.0, Polio RdRp inh 86.0
N#Cc1ccccc1N1C(=O)c2ccccc2S1(=O)=O	none (no result: Mtb MenB inh, MbtI inh, Polio RdRp inh)
O=c1c(=NNc2nn[nH]n2)c(=O)c2ccccc12	Polio RdRp inh -20.0
CC(C)S(=O)(=O)c1ncc(CO)n1Cc1ccccc1	none
CCOC(=O)c1c(NC(=O)c2cc(-c3ccc(OC)c(OC)c3)on2)sc2c1CCCC2	none (no result: Mtb MenB inh, MbtI inh, AID504770)
